Active and inactive are the calls of the source.
How the values were obtained:
[1] = tested on: PRMT1 (protein arginine N-methyltransferase 1); test: small molecules binding arginine methyltransferase PRMT1 – biochemical, small-molecule microarray, 635 nm fluorescence, primary screen (AID 1088); settings: higher = more signal;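 also: binding of Prmt1 protein to compounds spotted on small-molecule microarray slides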
[2] = growth effects on S. cerevisiae YJM789 – YJM789 clinical isolate, OD600, 24 h, basal, primary screen (AID 1089); settings: higher = more signal, called active from +8 up or from −8 down;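 also: growth of clinical yeast isolate S. cerevisiae YJM 789 seeded 1000 cells per well; test concentration not given here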
[3] = S. pombe growth modifiers, basal conditions – strain 972, OD600, 24 h, no modulator, primary screen (AID 1090);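 also: basal condition with compound alone and no growth modifier present; test concentration not given here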; settings: S. pombe 972 growth, higher = more signal, called active from +8 up or from −8 down
[4] = budding yeast growth modifiers under rapamycin – strain BY4716, OD600, 96 h, primary screen (AID 1091); also: test concentration not given here; settings: S. cerevisiae BY4716 + rapamycin, higher = more signal, called active from +8 up or from −8 down
[5] = molecular target: Torsin-1A-interacting protein 2 (Homo sapiens) (UniProt Q8NFQ8); test: small molecules binding lysate-expressed LULL1 – cell lysate, human LULL1 lysate, 635/667 nm fluorescence, primary screen (AID 1092); settings: small-molecule microarray, hLULL1 lysate binding, 635 nm fluorescence; higher = more signal;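 also: probe is lysate of COS7 cells overexpressing human LULL1; score merges per-feature 667 nm fluorescence with signal-to-noise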
[6] = optical density change of DRC41 E. coli – strain DRC41, OD650, 24 h, E. coli filamentation project, primary screen (AID 1093);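 also: MC1000 strain lacking acrAB efflux and sulA so SOS filamentation is blocked; test concentration not given here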; settings: E. coli DRC41 growth, higher = more signal, called active from +8 up or from −8 down
[7] = probe aLefty2 binding to arrayed compounds – biochemical, biotinylated probe, 635/667 nm fluorescence, primary screen (AID 1094); settings: small-molecule microarray, higher = more signal;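 also: score merges spot fluorescence near 667 nm with spot signal-to-noise ratio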
[8] = tested on: Noggin (protein binding on small-molecule microarray); test: small molecules binding Noggin protein – biochemical, 635/667 nm fluorescence, primary screen (AID 1095); settings: 635 nm fluorescence, higher = more signal;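 also: score merges 667 nm feature fluorescence with signal to noise over triplicate slides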
[9] = molecular target: Neurogenic locus notch homolog protein 3 (Homo sapiens) (UniProt Q9UM47); test: small molecules binding NOTCH3 protein – biochemical, 635/667 nm fluorescence, primary screen (AID 1096); settings: small-molecule microarray, 635 nm fluorescence, higher = more signal
[10] = probe aEGFR binding to arrayed compounds – biochemical, biotinylated probe, 635/667 nm fluorescence, primary screen (AID 1097); settings: small-molecule microarray, higher = more signal;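 also: probe is a biotinylated anti-EGFR antibody binding compounds printed on slides; score combines fluorescence near 667 nm and signal to noise of each spot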
[11] = tested on: Plasmodium falciparum Sir2 (PF13_0152, Sir2A); test: Plasmodium falciparum Sir2A binding compounds – biochemical, small-molecule microarray, 635 nm fluorescence, primary screen (AID 1098); settings: fluorescence 635 nm, higher = more signal;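 also: score merges spot fluorescence intensity with its signal-to-noise ratio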
[12] = probe aDKK1 binding to arrayed compounds – biochemical, biotinylated probe, 635/667 nm fluorescence, primary screen (AID 1099); settings: small-molecule microarray, higher = more signal;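 also: score merges 667nm spot fluorescence with signal to noise across triplicate slides; reference of the scale not given here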
[13] = probe aCHRDL2 binding to arrayed compounds – biochemical, biotinylated probe, 635/667 nm fluorescence, primary screen (AID 1100); settings: small-molecule microarray, higher = more signal
[14] = change in splice reporter luminescence, either direction, cell-based, HEK293, spliceosome inhibition project, primary screen (AID 1101); settings: HEK293 splicing luciferase reporter, 24 h, higher = more signal, called active from +8 up or from −8 down;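 also: HEK293 cells carrying a splicing-competent luciferase reporter gene; test concentration not given here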
[15] = molecular target: Fibroblast growth factor 10 (Homo sapiens) (UniProt O15520); test: compounds binding fibroblast growth factor 10 – biochemical, small-molecule microarray, 635 nm fluorescence, primary screen (AID 1102); settings: FGF10 binding, fluorescence 635 nm, higher = more signal
[16] = tested on: glycogen synthase kinase-3 (GSK3A per assay name; protocol says GSK3B); test: compounds binding glycogen synthase kinase-3 – biochemical, small-molecule microarray, 635 nm fluorescence, GSK3A, primary screen (AID 1103); settings: fluorescence 635 nm, higher = more signal; also: the record names both GSK3A and GSK3B
[17] = molecular target: Epidermal growth factor receptor (Homo sapiens) (UniProt P00533); test: compounds binding epidermal growth factor receptor – biochemical, small-molecule microarray, 635 nm fluorescence, primary screen (AID 1104); settings: EGFR binding, higher = more signal;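 also: score merges 667 nm emission intensity with spot signal to noise over triplicate slides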
[18] = molecular target: Follistatin-related protein 3 (Homo sapiens) (UniProt O95633); test: compounds binding follistatin-related protein 3 – biochemical, small-molecule microarray, 635 nm fluorescence, primary screen (AID 1105); settings: FSTL3 binding, higher = more signal;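 also: score merges emission near 667 nm and signal to noise per printed spot across three slides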
[19] = molecular target: Dickkopf-related protein 1 (Homo sapiens) (UniProt O94907); test: small molecules binding DKK1 protein – biochemical, small-molecule microarray, 635 nm fluorescence scan, primary screen (AID 1106); settings: higher = more signal;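 also: score merges emission near 667 nm with signal to noise over three replicate slides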
[20] = tested on: Inhibin beta A chain (activin A); test: small molecules binding activin A – biochemical, small-molecule microarray, 635 nm fluorescence scan, primary screen (AID 1107); settings: INHBA, higher = more signal;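 also: mouse activin A protein probed at 4.33 µg/mL on printed slides; score merges bound-protein fluorescence near 667 nm with spot signal-to-noise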

Epidermal growth factor receptor (Homo sapiens), sequence (P00533 whole entry, looked up): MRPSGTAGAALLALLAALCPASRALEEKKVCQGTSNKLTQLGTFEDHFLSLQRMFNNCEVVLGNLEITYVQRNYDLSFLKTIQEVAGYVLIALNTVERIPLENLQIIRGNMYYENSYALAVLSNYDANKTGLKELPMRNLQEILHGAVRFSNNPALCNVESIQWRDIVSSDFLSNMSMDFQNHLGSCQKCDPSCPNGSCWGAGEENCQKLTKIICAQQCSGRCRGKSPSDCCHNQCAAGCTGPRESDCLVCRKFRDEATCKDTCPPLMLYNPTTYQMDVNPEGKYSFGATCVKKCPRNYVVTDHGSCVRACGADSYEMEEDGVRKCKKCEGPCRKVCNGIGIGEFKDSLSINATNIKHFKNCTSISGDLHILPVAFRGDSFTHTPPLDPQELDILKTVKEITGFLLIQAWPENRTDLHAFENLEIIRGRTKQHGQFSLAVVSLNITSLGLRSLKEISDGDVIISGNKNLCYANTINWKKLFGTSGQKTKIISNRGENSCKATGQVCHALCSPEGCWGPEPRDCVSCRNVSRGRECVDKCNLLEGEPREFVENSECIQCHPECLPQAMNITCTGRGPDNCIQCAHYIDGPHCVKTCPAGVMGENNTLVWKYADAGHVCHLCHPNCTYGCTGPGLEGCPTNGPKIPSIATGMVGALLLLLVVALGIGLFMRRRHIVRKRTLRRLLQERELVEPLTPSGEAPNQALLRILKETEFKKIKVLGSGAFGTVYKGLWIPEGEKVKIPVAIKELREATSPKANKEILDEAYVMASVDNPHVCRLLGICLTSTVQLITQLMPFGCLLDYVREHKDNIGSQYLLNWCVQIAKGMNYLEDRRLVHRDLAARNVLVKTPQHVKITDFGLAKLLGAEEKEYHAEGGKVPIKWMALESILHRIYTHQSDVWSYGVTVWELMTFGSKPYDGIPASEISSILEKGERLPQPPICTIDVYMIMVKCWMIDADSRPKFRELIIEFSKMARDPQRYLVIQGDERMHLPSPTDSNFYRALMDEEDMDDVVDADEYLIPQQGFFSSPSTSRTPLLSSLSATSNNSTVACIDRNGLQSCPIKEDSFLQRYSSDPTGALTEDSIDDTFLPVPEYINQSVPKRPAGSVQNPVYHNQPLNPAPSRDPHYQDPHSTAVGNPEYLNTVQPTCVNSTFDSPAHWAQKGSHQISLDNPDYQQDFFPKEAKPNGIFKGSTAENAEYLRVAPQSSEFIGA
Neurogenic locus notch homolog protein 3 (Homo sapiens), sequence (Q9UM47 whole entry, looked up): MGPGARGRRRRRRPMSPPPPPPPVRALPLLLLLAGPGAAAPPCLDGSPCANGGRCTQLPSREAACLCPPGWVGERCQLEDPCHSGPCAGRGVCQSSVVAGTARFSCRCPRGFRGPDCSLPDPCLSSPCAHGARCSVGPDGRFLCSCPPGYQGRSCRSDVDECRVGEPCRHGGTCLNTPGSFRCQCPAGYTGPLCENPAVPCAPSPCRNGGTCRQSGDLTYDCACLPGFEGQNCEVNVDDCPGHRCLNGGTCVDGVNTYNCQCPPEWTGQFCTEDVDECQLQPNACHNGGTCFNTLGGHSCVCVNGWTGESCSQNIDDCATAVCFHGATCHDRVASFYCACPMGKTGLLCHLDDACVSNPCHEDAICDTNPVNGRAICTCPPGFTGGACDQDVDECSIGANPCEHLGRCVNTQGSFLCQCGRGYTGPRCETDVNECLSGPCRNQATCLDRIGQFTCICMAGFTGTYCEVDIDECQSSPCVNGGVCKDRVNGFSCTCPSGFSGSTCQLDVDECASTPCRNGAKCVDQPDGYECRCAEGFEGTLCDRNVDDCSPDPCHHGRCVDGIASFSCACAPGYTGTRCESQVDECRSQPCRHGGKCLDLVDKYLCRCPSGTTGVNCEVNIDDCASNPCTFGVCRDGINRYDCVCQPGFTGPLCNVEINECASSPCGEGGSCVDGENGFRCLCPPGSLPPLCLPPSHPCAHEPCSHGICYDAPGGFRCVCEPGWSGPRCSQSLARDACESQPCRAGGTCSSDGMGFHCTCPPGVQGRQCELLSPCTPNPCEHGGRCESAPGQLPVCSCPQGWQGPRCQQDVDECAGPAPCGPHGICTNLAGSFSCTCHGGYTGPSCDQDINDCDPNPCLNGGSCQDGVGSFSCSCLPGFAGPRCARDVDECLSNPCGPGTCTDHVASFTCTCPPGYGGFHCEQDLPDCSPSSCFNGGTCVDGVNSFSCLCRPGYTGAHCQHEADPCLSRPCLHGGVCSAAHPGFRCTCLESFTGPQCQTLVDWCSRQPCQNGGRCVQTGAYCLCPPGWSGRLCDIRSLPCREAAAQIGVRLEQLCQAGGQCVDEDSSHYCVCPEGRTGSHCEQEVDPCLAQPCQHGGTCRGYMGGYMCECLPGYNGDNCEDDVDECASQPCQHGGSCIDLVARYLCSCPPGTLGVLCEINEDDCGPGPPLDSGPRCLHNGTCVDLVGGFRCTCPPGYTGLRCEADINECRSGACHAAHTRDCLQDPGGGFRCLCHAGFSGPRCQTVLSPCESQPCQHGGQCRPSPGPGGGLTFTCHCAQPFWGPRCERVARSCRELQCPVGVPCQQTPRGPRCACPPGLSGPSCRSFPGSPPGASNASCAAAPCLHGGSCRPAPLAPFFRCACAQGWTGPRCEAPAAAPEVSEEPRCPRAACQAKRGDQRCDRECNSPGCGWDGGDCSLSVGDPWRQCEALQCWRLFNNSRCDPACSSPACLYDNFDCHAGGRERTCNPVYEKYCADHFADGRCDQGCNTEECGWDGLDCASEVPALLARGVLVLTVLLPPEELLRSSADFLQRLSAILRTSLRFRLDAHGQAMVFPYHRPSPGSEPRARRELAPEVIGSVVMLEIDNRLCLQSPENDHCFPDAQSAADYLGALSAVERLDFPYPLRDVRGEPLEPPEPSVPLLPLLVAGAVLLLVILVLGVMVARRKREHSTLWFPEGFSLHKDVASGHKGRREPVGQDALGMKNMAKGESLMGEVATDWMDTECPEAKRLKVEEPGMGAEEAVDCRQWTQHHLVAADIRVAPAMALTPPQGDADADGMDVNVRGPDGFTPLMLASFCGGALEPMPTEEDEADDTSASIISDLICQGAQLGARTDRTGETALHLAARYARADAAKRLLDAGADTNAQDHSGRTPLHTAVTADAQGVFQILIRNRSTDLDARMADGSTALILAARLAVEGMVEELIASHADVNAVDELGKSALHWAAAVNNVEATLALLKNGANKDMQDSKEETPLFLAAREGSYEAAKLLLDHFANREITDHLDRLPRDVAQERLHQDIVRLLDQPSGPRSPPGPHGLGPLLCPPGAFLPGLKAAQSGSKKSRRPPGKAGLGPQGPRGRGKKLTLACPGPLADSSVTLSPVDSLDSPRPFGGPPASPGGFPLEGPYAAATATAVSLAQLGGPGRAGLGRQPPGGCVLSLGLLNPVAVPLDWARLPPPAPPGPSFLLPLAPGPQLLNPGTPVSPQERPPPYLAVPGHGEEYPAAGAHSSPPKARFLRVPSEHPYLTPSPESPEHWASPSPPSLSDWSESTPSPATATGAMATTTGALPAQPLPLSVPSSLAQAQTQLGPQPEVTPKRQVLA
Follistatin-related protein 3 (Homo sapiens), sequence (O95633 whole entry, looked up): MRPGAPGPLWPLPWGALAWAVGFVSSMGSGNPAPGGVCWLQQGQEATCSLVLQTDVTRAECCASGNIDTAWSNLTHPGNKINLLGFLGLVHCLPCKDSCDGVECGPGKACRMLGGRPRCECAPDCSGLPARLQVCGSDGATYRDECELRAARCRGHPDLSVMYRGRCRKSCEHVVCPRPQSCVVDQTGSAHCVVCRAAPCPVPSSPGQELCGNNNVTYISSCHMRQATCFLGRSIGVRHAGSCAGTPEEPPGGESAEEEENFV
Dickkopf-related protein 1 (Homo sapiens), sequence (O94907 whole entry, looked up): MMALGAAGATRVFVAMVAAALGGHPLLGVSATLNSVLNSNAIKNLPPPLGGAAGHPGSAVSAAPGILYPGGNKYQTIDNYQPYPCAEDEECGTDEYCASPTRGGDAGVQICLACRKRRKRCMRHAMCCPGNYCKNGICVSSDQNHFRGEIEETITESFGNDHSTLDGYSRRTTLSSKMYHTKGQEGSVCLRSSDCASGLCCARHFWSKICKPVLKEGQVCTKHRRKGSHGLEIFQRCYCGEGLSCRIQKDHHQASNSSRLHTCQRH
Fibroblast growth factor 10 (Homo sapiens), sequence (O15520 whole entry, looked up): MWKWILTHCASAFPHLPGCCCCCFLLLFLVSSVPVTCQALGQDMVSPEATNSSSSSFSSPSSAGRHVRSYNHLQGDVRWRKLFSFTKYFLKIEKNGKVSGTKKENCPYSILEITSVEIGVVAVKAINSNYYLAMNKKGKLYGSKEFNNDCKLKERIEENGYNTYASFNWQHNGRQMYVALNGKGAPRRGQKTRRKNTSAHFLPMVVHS
Torsin-1A-interacting protein 2 (Homo sapiens), sequence (Q8NFQ8 whole entry, looked up): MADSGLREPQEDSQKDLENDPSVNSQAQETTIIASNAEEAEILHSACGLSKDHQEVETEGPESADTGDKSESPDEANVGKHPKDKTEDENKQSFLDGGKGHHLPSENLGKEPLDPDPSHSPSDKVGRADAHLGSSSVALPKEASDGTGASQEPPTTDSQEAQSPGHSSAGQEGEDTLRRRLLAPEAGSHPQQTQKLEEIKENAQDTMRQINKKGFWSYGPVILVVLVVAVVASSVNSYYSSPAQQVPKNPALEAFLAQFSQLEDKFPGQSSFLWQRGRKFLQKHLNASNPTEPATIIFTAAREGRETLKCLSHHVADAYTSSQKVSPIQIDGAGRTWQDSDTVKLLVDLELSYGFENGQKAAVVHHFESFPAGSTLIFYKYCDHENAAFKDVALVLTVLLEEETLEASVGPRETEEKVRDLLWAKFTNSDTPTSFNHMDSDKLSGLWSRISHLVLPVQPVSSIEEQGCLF

SMILES | composite z-score [1] | z-score [2] | z-score [3] | z-score [4] | composite z-score [5] | z-score [6] | composite z-score [7] | composite z-score [8] | composite z-score [9] | composite z-score [10] | composite z-score [11] | composite z-score [12] | composite z-score [13] | z-score [14] | composite z-score [15] | composite z-score [16] | composite z-score [17] | composite z-score [18] | composite z-score [19] | composite z-score [20]
CC(C)CNC(=O)[C@@]1(C)c2ccccc2C(=O)N(Cc2cc(C(F)(F)F)cc(C(F)(F)F)c2)[C@H]1c1ccc(CO)cc1 | 1.3 | -0.721 (inactive) | 0.4 (inactive) | -0.699 (inactive) | 1.16 | 0.497 (inactive) | 0.0481 | -0.558 | -0.966 | -0.1 | 0.386 | -0.147 | 0.587 | 0.0167 (inactive) | -0.631 | -1.02 | -0.647 | -0.522 | -0.6 | 0.32
Cc1ccc(N2C(=O)c3ccccc3[C@](C)(C(=O)NCc3ccccc3)[C@@H]2c2ccc(CO)cc2)nc1 | 0.596 | 0.34 (inactive) | -0.72 (inactive) | -0.0557 (inactive) | 0.945 | 0.148 (inactive) | 0.0781 | 0.184 | -0.456 | 0.108 | 1.39 | 0.499 | 0.615 | -0.0691 (inactive) | 0.0497 | -0.341 | -0.219 | -0.192 | 0.381 | 1.21
C=CCC(OC(C)=O)[C@@H]1[C@@H](N(Cc2cccc3ccccc23)C(=O)Cc2ccc(F)cc2)c2cc(OCCCO)ccc2N1C(=O)c1ccc(-c2ccccc2)cc1 (stereo not given in full) | -0.325 | -0.256 (inactive) | -0.277 (inactive) | 0.18 (inactive) | 0.451 | 0.125 (inactive) | 0.125 | -0.556 | -1.37 | 0.0457 | -0.171 | 0.592 | 0.976 | -0.312 (inactive) | -0.219 | -0.502 | -0.304 | 0.047 | -0.506 | 1.45
[N-]=[N+]=NCc1ccccc1C[C@@]1(C(=O)N2CCCCC2)N=C(c2ccc(OCCCO)cc2)O[C@@H]1c1ccccc1CN=[N+]=[N-] | 1.28 | -0.364 (inactive) | 0.78 (inactive) | 25.9 (active) | 2.46 | 0.76 (inactive) | 0.154 | -0.147 | 0.278 | -0.0833 | 0.649 | 0.453 | 1.07 | -0.4 (inactive) | 0.375 | 0.962 | -0.0197 | -0.0105 | 0.287 | 0.964
O=C1c2ccccc2[C@](Cc2ccccc2I)(C(=O)NC2CC2)[C@H](c2ccc(CO)cc2)N1Cc1ccccc1C(F)(F)F | 1.55 | -0.124 (inactive) | -0.684 (inactive) | 0.341 (inactive) | 2.76 | -1.8 (inactive) | -0.0817 | 0.894 | 1.06 | -0.139 | 1.43 | -0.349 | 0.768 | -0.987 (inactive) | 0.535 | -0.265 | -0.922 | 0.32 | -0.74 | -0.771

Reference: PubChem BioAssay
